In PubChem BioAssay AID624352 (Sanford-Burnham Center for Chemical Genomics, 2012):
The whole screen tested about 360,000 compounds, of which about 2,600 (0.72%) were called active. The sample holds actives, similar compounds and a random draw of the others, so the mix is not that of the screen.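 Rule for the calls: active = inhibition of the luminescence signal of 40% or more relative to plate controls, in a single-dose primary screen at 18.75 µM; inactive = the rest.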

Assay: blockers of HIF-2a driven luciferase – luminescence, 786-0 RCC cells, primary screen (AID 624352)
Details: 786-0 RCC cells HIF-2a reporter, overnight, at 18.8 µM, stronger effect = higher value

SMILES | inhibition
O=C(C1=C[C@H](c2coc3ccccc3c2=O)C[C@H](OCc2ccc(CO)cc2)O1)N1CCN(Cc2ccccc2)CC1 | 25% (inactive)
O=C(NC(=S)N1CCN(Cc2ccccc2)CC1)c1ccccc1 | 3.06% (inactive)
OCCN1CCN(C(=S)c2ccc(-c3ccccc3)cc2)CC1 | 88.1% (active)
O=C1NC(Nc2nc3ccccc3s2)(C(F)(F)F)C(=O)N1C1CCCCC1 (stereo unspecified) | -11.7% (inactive)
CCCOc1ccc(C(=O)C(CCC(CNCC)C(=O)c2ccc(OCCC)cc2)CNCC)cc1 (stereo unspecified) | 98.1% (active)
CN(C)/C=C(/C(=O)c1ccccc1)S(=O)(=O)c1ccc(Cl)cc1 | -9.32% (inactive)
CC(Sc1nncn1C)C(=O)NCCC1=CCCCC1 (stereo unspecified) | 1.01% (inactive)
CC(=O)Nc1c(-c2ccc(C)cc2)nc2ccc(Cl)cn12 | 4.44% (inactive)
O=C(COC(=O)Cc1ccccc1F)NCCc1ccccc1 | -1.26% (inactive)
CCN(C(=O)COC(=O)c1c(NC(C)=O)sc(C)c1C)C1CCS(=O)(=O)C1 (stereo unspecified) | 12.6% (inactive)
CC1(C)CC2CC(C)(CN2c2ncnc3ccc(Br)cc23)C1 (stereo unspecified) | 31.5% (inactive)
O=C(NCCc1c[nH]c2ccc(Cl)cc12)c1ccc([N+](=O)[O-])cc1 | -9.18% (inactive)
CCCCc1c(-c2ccc(Cl)cc2)ncn1CCc1ccccc1OC | -111% (inactive)
COc1ccc(OC)c2c(N)c(C#N)c(C(F)(F)C(F)(F)F)nc12 | 8.83% (inactive)
O=C(Nc1ccc2c(c1)OCO2)C1CC1(Cl)Cl (stereo unspecified) | -154% (inactive)
CN1CCN(CCCNC(=O)c2ccc(/C=C3\Oc4ccccc4N(Cc4ccc(Cl)cc4)C3=O)cc2)CC1 | 89.4% (active)
Cc1ccc2nc(-c3ccc(Br)cc3)cn2c1 | 40.6% (active)
O=C(c1ccc2ccccc2n1)N1CCN(c2ccccc2Cl)CC1 | -107% (inactive)
Cc1nc(C(F)(F)F)ccc1C(=O)N1CCC1(C)C(=O)NS(=O)(=O)c1ccccc1 (stereo unspecified) | 18.3% (inactive)

SMILES | inhibition
COc1ccc(C(=O)/C=C/Nc2ccccn2)cc1 | 51.6% (active)
CN(C)C(=O)c1cccc(-c2cnc3c(NC=O)cc(-c4ccc(F)cc4)cn23)c1 | 9.01% (inactive)
COCCCNC(=O)CNC(=O)c1nn(-c2ccc(OC)cc2)c(=O)c2ccccc12 | 4.73% (inactive)
Cc1ccc(-c2nn(C(C)(C)C)c3ncnc(N)c23)cc1 | 71.5% (active)
CCCc1nc2c([nH]1)C(c1cccnc1)C(C#N)=C(N)O2 (stereo unspecified) | 20.2% (inactive)
Cc1c(NC(=O)C(C)OC(=O)c2cc3c4ccccc4n(C)c3s2)c(=O)n(-c2ccccc2)n1C (stereo unspecified) | 4.75% (inactive)
COc1ccc(NC(=O)COC(=O)CNC(=O)C2CCCCC2)cc1 | 12.4% (inactive)
Cc1cc(C)c2c(NC(=O)C3CC3)nn(C)c2n1 | 0.567% (inactive)
Cc1ccc(NC(=S)NC(NC(=O)Cc2cccc3ccccc23)C(Cl)(Cl)Cl)cc1 (stereo unspecified) | 54.6% (active)
Cc1ccc(-c2nc3ccc(Br)cn3c2Cc2ccccc2C(F)(F)F)cc1 | -290% (inactive)
C[C@@H]1CN([C@H](C)CO)C(=O)CCCn2nncc2CO[C@@H]1CN(C)S(=O)(=O)c1cccc(C#N)c1 | 13.2% (inactive)
O=C(NCCc1cccc(F)c1)C1CC(O)CN1C(=O)Nc1ccccc1 (stereo unspecified) | 17.9% (inactive)
Cc1ccc(N(Cc2cc(=O)[nH]c3ccccc23)C(=O)CCl)cc1 | 45.7% (active)
O=C(COC(=O)CN1C(=O)C2CCCCC2C1=O)Nc1ccc(F)c(F)c1F (stereo unspecified) | 15.9% (inactive)
NC(=O)c1cc(S(=O)(=O)N2CCCC2)ccc1OCc1ccc(F)cc1 | 24% (inactive)
CCC(=O)N(Cc1cc2ccccc2[nH]c1=O)c1ccc(OC)cc1 | 20.9% (inactive)
Cc1c(C)c2cc3c4c(oc3c(C)c2oc1=O)CCCC4 | -31.5% (inactive)
CC(=O)NC1=NN(C(C)=O)C(C)(c2ccc(Cl)s2)S1 (stereo unspecified) | 14.9% (inactive)
O=C1CCC(C(=O)OCC(=O)Nc2ccc(OC(F)F)cc2)=NN1 | -7.05% (inactive)

SMILES | inhibition
O=C(CSc1c2c(nc3ccc(Cl)cc13)CCCC2)NCc1ccco1 | 17.8% (inactive)
COc1ccc2c(c1OC)C(=O)OC2Nc1nc(-c2ccccc2)cs1 (stereo unspecified) | 57.8% (active)
Cc1ccc(-c2noc(CNC(=O)c3ccoc3C)n2)cc1 | 89% (active)
Cc1cc(Nc2cc(N3CCN(C)CC3)nc(Sc3ccc(NC(=O)C4CC4)cc3)n2)n[nH]1 | 52.1% (active)
CC(C)COc1ccc(C(=O)NNC(=O)CCC(=O)c2cccs2)cc1 | -5.7% (inactive)
C#CCNc1nc(C(C)C)nc2c1nnn2Cc1ccccc1F | 4.59% (inactive)
O=C(CSc1nc2cccc(F)c2c(=O)n1-c1ccccc1)Nc1ccc2c(c1)CCC2 | -5.39% (inactive)
COC(=O)c1ccc(COc2ccc(/C=C/C(=O)c3ccc(OC)c(CSCC(=O)O)c3)cc2OC)cc1 | -5.92% (inactive)
COc1ccc(/C=N/N=C/c2c[nH]c(=O)c(C#N)c2Nc2ccccc2)cc1 | 22.7% (inactive)
COC(=O)[C@H](CC(C)C)NC(=O)N1CCCCC1C (stereo partly specified) | 10.8% (inactive)
COCC(C)n1c(C)cc(C(=O)COc2ccc(C)nc2[N+](=O)[O-])c1C (stereo unspecified) | 50.6% (active)
COc1ccc(-c2nc3c(s2)CCc2onc(-c4ccc(OC)cc4)c2-3)cc1 | -8.84% (inactive)
Fc1ccc(CNc2nc3ccccc3n3nnnc23)cc1 | -134% (inactive)
C[C@H]1Cn2cnc(C(=O)N[C@@H](Cc3c[nH]c4ccccc34)C(=O)OC(C)(C)C)c2C(=O)N1 | -4.95% (inactive)
O=C(/C=C/c1ccc([N+](=O)[O-])o1)NNC(=O)c1ccc(F)cc1 | 30.1% (inactive)
CC(NS(=O)(=O)c1ccccc1)c1n[nH]c(=S)n1-c1ccccc1 (stereo unspecified) | 16.8% (inactive)
Cc1ccc2[nH]c(C(=O)O)c(NC(=O)c3ccccc3[N+](=O)[O-])c2c1 | 13.4% (inactive)
CC1CCc2sc3nc(N4CCN(CCO)CC4)n4ncnc4c3c2C1 (stereo unspecified) | -149% (inactive)
